Measurements published in PubChem BioAssay (EPA / NIEHS).
Records with an inconclusive call do not appear. Calls of active or inactive are those of the source. Rule for the calls: active = hit-call score of the fitted dose curve at least 0.9, where 1 is the maximum; inconclusive = response in the unintended direction; inactive = score below 0.9.

What was measured:
[1] = system: rat Monoamine Oxidase, MAO-A, Central (MAOAC), gene 29253; test: NVS_ENZ_rMAOAC: NovaScreen (NVS) Enzymatic Assay for rat Monoamine Oxidase, MAO-A, Central (MAOAC) (AID 2283243);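 note: potency refers to inhibition seen as signal drop below DMSO baseline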
Outline: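 Scintillation read-out of MAO-A activity in rat brain lysate, 1.5 h post-dosing. Primary single-concentration screen: 25 uM, duplicate; actives re-tested in concentration series. DMSO = negative control/baseline.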

[2] = system: rat Monoamine Oxidase, MAO-A, Peripheral (MAOAP), gene 29253; test: NVS_ENZ_rMAOAP: NovaScreen (NVS) Enzymatic Assay for rat Monoamine Oxidase, MAO-A, Peripheral (MAOAP) (AID 2283237)
Outline: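 Scintillation counting tracked MAO-A activity in a cell-free rat liver mitochondrial membrane prep, read 1.17 hours after compound addition. Single-point duplicate testing at 25 uM preceded concentration-response follow-up; activity was fitted relative to DMSO.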

[3] = target: rat Monoamine Oxidase, MAO-B, Central (MAOBC), Maob (gene 25750) (UniProt P19643); test: NVS_ENZ_rMAOBC: NovaScreen (NVS) Enzymatic Assay for rat Monoamine Oxidase, MAO-B, Central (MAOBC) (AID 2283238)
Outline: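 Actives from a duplicate 25 uM screen went on to singleton concentration-response with a 50 uM maximum. Enzyme source was rat brain tissue MAO-B, assayed cell-free. Radiolabelled product was counted by scintillation 1.17 h post-dose, with signal loss relative to DMSO.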

[4] = target: rat Monoamine Oxidase, MAO-B, Peripheral (MAOBP), Maob (gene 25750) (UniProt P19643); test: NVS_ENZ_rMAOBP: NovaScreen (NVS) Enzymatic Assay for rat Monoamine Oxidase, MAO-B, Peripheral (MAOBP) (AID 2283242)
rat Monoamine Oxidase, MAO-B, Peripheral (MAOBP), Maob (gene 25750), sequence (P19643 whole entry, looked up): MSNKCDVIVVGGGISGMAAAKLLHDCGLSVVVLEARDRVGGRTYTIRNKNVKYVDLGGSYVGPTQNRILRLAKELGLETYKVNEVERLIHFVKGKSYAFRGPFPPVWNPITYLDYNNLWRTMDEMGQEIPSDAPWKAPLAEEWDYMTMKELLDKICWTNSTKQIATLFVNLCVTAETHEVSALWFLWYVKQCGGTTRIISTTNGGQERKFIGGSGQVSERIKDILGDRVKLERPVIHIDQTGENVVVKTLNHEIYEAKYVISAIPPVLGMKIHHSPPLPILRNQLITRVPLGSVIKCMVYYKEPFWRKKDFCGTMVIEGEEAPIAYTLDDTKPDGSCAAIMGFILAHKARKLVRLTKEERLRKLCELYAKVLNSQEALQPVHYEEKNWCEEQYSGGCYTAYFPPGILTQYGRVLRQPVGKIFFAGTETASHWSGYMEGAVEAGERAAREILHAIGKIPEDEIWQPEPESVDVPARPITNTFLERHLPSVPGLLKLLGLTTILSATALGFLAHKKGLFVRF
Description: NVS_ENZ_rMAOBP is a biochemical, single-readout assay that uses extracted gene-proteins from Rat brain in a tissue-based cell-free assay. Measurements were taken 1.17 hours after chemical dosing in a 96-well plate.NVS_ENZ_rMAOBP is one of one assay component(s) measured or calculated from the NVS_ENZ_rMAOBP assay. It is designed to make measurements of enzyme activity, a form of enzyme reporter, as detected with scintillation counting signals by Lysate-based radiodetection technology.Data from the assay component NVS_ENZ_rMAOBP was analyzed into 1 assay endpoint. This assay endpoint, NVS_ENZ_rMAOBP, was analyzed in the positive analysis fitting direction relative to DMSO as the negative control and baseline of activity. Using a type of enzyme reporter, loss-of-signal activity can be used to understand changes in the enzymatic activity as they relate to the gene Maob. Furthermore, this assay endpoint can be referred to as a primary readout, because this assay has produced multiple assay endpoints where this one serves a enzymatic activity function. To generalize the intended target to other relatable targets, this assay endpoint is annotated to the oxidoreductase intended target family, where the subfamily is monoamine oxidase.
Binding assays used specific radioligands (tritiated, iodinated) with non-radioactive competitive displacement ligands in agonist or antagonist protocols (as indicated) and various reference compounds and inhibitors to titrate specific binding to receptors and transporters. Most enzyme assays (CYPs, kinases, phosphatases, proteases, HDACs) used recombinant protein and specific substrates (fluorescence mostly, some colorimetric and radioactive) and inhibitors, followed by a biochemical separation of substrate and product. All assays for the biochemical HTS were initially run in duplicate at a single concentration (10 uM for CYP450 assays and 25 uM for all others). Assay-chemical combinations meeting a pre-defined threshold (e.g., 30% inhibition and other criteria defined below) were then run in singleton concentration-response format with maximum concentration of 20 uM for CYPs and 50 uM for all others. Each assay was run with positive and negative controls, and concurrent controls on every plate. The follow-up (secondary) screen tested active chemical-pairs in concentration series, as well as a few additional assays not tested in the primary screen, some selected negative inactives, and several cases re-run in the concentration series for confirmatory purposes.

[5] = target: human Sirtuin 1 (SIRT1), SIRT1 (gene 23411) (UniProt Q96EB6); test: NVS_ENZ_hSIRT1: NovaScreen (NVS) Enzymatic Assay for human Sirtuin 1 (SIRT1) (AID 2283219)
human Sirtuin 1 (SIRT1), SIRT1 (gene 23411), sequence (Q96EB6 whole entry, looked up): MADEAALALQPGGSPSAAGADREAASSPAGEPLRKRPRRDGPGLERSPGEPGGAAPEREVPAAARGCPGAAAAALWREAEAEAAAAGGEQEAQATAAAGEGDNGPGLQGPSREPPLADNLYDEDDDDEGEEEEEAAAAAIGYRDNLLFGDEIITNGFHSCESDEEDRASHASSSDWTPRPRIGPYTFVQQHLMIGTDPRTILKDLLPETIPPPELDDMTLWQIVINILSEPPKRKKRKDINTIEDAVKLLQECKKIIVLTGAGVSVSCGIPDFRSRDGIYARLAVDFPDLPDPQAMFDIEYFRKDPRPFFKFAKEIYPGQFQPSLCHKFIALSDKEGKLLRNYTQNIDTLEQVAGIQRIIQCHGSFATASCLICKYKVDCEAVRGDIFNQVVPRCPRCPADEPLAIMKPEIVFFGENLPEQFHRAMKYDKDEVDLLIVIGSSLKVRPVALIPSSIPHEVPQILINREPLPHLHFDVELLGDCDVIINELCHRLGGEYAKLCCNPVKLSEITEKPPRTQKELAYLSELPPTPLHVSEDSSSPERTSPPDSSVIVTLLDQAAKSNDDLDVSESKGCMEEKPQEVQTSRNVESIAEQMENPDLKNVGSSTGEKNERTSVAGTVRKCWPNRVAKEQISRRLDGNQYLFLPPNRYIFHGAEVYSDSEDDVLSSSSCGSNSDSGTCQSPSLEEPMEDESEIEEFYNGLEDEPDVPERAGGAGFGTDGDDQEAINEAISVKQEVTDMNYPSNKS
Outline: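 Cell-free recombinant SIRT1 with a fluorescent substrate; substrate and product separated by electrophoretic mobility shift and read by fluorescence intensity, 1 h after dosing. Primary screen at 25 uM in duplicate; hits re-run in concentration-response up to 50 uM, relative to DMSO.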

[6] = target: human Sirtuin 3 (SIRT3), SIRT3 (gene 23410) (UniProt Q9NTG7); test: NVS_ENZ_hSIRT3: NovaScreen (NVS) Enzymatic Assay for human Sirtuin 3 (SIRT3) (AID 2283222)
Outline: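 Cell-free enzyme assay with recombinant protein and fluorescent substrate, product separated by electrophoretic mobility shift; read 1 hour after dosing. Screened in duplicate at 25 uM, then singleton concentration-response up to 50 uM; loss of signal versus DMSO.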

[7] = target: human Vascular Endothelial Growth Factor Receptor 3 (VEGFR3), FLT4 (gene 2324) (UniProt P35916); test: NVS_ENZ_hVEGFR3: NovaScreen (NVS) Enzymatic Assay for human Vascular Endothelial Growth Factor Receptor 3 (VEGFR3) (AID 2283229)
human Vascular Endothelial Growth Factor Receptor 3 (VEGFR3), FLT4 (gene 2324), sequence (P35916 whole entry, looked up): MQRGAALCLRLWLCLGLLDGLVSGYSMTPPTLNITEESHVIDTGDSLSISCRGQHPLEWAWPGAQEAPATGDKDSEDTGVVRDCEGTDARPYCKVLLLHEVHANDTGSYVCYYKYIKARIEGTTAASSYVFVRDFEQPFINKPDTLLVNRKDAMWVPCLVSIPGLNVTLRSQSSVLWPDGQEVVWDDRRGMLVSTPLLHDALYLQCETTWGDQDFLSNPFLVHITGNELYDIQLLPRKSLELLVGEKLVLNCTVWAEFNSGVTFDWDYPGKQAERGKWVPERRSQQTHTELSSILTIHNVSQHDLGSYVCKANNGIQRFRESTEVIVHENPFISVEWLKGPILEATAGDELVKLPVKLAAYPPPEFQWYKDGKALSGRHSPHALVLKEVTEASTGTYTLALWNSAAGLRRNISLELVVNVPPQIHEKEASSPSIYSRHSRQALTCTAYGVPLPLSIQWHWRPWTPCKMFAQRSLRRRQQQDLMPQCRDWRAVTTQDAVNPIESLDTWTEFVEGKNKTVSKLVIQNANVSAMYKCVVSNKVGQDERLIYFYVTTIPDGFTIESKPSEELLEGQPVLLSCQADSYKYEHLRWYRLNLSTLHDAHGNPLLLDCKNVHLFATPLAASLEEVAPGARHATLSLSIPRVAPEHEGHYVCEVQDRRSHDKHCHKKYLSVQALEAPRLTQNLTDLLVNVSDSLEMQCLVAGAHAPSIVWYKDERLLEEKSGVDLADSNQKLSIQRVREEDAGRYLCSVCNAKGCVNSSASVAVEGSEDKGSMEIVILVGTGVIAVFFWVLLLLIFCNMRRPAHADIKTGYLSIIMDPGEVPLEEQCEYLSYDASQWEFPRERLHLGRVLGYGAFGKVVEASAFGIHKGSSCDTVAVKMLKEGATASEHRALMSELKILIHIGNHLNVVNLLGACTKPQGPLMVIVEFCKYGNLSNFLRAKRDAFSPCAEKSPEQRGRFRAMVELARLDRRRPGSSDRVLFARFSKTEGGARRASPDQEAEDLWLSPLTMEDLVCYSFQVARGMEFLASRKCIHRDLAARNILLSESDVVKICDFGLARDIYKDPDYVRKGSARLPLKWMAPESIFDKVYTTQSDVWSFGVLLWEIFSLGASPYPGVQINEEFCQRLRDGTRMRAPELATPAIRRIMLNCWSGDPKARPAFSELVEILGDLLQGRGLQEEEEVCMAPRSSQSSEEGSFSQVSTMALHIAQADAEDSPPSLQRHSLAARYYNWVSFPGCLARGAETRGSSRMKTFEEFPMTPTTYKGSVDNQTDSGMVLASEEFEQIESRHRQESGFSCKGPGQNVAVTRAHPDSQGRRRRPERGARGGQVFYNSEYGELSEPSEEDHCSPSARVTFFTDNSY
Outline: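 Chemicals first run in duplicate at 25 uM, with actives re-tested in concentration series to a top of 50 uM. Recombinant VEGFR3 activity measured after 1 h via fluorescence with mobility-shift product separation; inhibition fitted relative to DMSO.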

[8] = target: human Tyrosine Protein Kinase Receptor Tie-2 (Tie2), TEK (gene 7010) (UniProt Q02763); test: NVS_ENZ_hTie2: NovaScreen (NVS) Enzymatic Assay for human Tyrosine Protein Kinase Receptor Tie-2 (Tie2) (AID 2283225)
human Tyrosine Protein Kinase Receptor Tie-2 (Tie2), TEK (gene 7010), sequence (Q02763 whole entry, looked up): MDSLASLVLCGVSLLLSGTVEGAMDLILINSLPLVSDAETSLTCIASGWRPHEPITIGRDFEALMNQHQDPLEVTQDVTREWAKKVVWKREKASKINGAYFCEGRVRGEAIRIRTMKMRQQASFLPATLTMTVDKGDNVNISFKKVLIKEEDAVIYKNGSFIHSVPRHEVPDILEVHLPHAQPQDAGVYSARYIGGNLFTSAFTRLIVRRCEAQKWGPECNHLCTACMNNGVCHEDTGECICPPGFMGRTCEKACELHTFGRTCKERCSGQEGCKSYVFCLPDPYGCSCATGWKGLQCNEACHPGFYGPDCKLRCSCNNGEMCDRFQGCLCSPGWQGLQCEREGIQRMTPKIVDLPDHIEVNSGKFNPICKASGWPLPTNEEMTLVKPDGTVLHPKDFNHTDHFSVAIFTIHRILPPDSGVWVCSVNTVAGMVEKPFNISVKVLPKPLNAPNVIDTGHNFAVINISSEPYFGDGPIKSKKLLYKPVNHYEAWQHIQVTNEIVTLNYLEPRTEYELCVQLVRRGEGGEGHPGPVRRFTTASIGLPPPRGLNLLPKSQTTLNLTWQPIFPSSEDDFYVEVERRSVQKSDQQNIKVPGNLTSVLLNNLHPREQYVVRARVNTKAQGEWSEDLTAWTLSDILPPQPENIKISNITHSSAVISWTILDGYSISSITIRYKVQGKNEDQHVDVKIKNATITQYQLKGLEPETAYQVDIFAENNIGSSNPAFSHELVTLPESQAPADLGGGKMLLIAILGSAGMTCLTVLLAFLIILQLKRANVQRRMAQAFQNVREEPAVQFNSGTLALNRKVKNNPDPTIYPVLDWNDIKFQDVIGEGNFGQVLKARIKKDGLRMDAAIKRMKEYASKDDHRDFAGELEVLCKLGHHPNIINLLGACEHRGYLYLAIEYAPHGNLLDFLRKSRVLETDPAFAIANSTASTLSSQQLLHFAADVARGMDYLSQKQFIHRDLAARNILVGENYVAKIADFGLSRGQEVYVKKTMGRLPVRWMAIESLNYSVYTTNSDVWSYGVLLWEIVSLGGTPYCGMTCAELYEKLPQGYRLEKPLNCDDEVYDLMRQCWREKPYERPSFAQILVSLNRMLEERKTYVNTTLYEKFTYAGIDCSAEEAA
Outline: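 Substrate and product were separated by mobility shift and detected by fluorescence after a 1-hour reaction with recombinant Tie2. Chemicals passing a 25 uM single-point screen were titrated to a maximum of 50 uM. Results were normalized to DMSO baseline.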

[9] = target: human SRC Proto-Oncogene, Non-receptor Tyrosine Kinase (SRC), SRC (gene 6714) (UniProt P12931); test: NVS_ENZ_hSRC: NovaScreen (NVS) Enzymatic Assay for human SRC Proto-Oncogene, Non-receptor Tyrosine Kinase (SRC) (AID 2283223)
Outline: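 Compounds passing 30% inhibition at 25 uM (duplicate) were titrated to a top concentration of 50 uM. Enzyme activity read by fluorescence with mobility-shift substrate/product separation after 1 h; DMSO baseline.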

[10] = target: human Tropomyosin Receptor Kinase A (TRKA), NTRK1 (gene 4914) (UniProt P04629); test: NVS_ENZ_hTrkA: NovaScreen (NVS) Enzymatic Assay for human Tropomyosin Receptor Kinase A (TRKA) (AID 2283224)
Outline: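 Compounds were screened at 25 uM in duplicate, then concentration series to a 50 uM top for those meeting threshold (e.g. 30% inhibition). Enzyme was recombinant human TrkA, incubated 1 h. Product formation was quantified by fluorescence after mobility-shift separation.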

[11] = target: human Vascular Endothelial Growth Factor Receptor 2 (VEGFR2), KDR (gene 3791) (UniProt P35968); test: NVS_ENZ_hVEGFR2: NovaScreen (NVS) Enzymatic Assay for human Vascular Endothelial Growth Factor Receptor 2 (VEGFR2) (AID 2283230)
human Vascular Endothelial Growth Factor Receptor 2 (VEGFR2), KDR (gene 3791), sequence (P35968 whole entry, looked up): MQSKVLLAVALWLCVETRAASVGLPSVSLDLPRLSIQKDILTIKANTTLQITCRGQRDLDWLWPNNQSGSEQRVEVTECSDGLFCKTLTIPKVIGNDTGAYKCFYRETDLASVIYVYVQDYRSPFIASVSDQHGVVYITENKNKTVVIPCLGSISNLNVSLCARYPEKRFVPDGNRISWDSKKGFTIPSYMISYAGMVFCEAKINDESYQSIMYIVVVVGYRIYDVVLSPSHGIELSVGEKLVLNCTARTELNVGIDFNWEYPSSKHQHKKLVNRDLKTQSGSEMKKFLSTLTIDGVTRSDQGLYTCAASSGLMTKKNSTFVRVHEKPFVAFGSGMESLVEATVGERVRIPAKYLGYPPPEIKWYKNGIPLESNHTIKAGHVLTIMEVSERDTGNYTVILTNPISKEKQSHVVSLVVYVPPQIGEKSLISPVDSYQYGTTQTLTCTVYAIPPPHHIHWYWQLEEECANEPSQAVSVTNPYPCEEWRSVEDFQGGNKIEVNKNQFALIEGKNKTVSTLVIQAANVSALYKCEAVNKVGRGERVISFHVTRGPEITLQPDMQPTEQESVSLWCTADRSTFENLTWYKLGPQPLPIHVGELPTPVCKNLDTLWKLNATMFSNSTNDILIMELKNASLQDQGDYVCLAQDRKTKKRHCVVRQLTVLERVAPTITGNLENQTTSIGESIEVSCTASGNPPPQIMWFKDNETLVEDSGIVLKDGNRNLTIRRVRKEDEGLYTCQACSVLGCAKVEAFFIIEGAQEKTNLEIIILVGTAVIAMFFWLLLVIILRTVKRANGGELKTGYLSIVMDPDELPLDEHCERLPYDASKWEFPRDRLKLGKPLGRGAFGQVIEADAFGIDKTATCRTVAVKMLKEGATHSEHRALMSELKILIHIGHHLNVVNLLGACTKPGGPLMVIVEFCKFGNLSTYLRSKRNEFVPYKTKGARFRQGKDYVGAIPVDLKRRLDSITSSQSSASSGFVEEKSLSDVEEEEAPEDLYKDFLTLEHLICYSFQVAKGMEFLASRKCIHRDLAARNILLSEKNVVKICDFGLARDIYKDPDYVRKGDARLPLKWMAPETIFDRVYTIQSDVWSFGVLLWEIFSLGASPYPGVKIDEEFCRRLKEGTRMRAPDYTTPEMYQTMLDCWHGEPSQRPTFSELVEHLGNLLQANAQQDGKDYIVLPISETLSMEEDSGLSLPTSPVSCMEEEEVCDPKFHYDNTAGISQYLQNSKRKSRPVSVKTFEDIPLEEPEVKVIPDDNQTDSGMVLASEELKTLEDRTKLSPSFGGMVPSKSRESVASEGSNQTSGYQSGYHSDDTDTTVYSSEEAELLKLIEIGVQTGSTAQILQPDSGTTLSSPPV
Outline: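 Cell-free recombinant VEGFR2 kinase, fluorescent substrate with electrophoretic mobility-shift separation; read 1 h after dosing. Screened at 25 uM in duplicate, hits to concentration-response up to 50 uM; loss-of-signal versus DMSO.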

[12] = system: bovine Angiotensin II Receptor Type 2 (AT2), gene 407157; test: NVS_GPCR_bAT2: NovaScreen (NVS) G Protein-Coupled Receptor Assay for bovine Angiotensin II Receptor Type 2 (AT2) (AID 2283240)
Outline: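 Radioligand displacement on bovine cerebellar membranes, 1 hour incubation, filter-based scintillation counting; loss of signal vs DMSO. Duplicate single-point screen at 25 uM, then concentration-response to 50 uM maximum.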

[13] = target: human Vascular Endothelial Growth Factor Receptor 1 (VEGFR1), FLT1 (gene 2321) (UniProt P17948); test: NVS_ENZ_hVEGFR1: NovaScreen (NVS) Enzymatic Assay for human Vascular Endothelial Growth Factor Receptor 1 (VEGFR1) (AID 2283226)
Outline: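 Kinase activity of recombinant human VEGFR1 was read by fluorescence after electrophoretic separation of product from substrate, 1 h post-dosing; initial duplicate single-point testing at 25 uM, followed by concentration-series follow-up, with DMSO as baseline.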

[14] = target: rat Catechol-O-Methyl Transferase (COMT), Comt (gene 24267) (UniProt P22734); test: NVS_ENZ_rCOMT: NovaScreen (NVS) Enzymatic Assay for rat Catechol-O-Methyl Transferase (COMT) (AID 2283235)
Outline: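 Rat dorsal striatum extract served as COMT source; product quantified by HPLC/spectrophotometry, read at 0 h after dosing. Primary single-concentration screen at 25 uM, followed by concentration series to a 50 uM maximum.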

[15] = target: rat Adenylate Cyclase, Forskolin Stimulated, Adcy5 (gene 64532) (UniProt Q04400); test: NVS_ENZ_rACFSKBinding: NovaScreen (NVS) Enzymatic Assay for rat Adenylate Cyclase, Forskolin Stimulated (AID 2283232)
Outline: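 Chemicals were first tested at 25 uM in duplicate, then hits run as concentration series with top concentration 50 uM. Enzyme source was rat forebrain membranes; radiometric filter read-out after 1 h, referenced to DMSO.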

[16] = target: sheep Cyclooxygenase-1 (Cox1), PTGS1 (gene 443551) (UniProt P05979); test: NVS_ENZ_oCOX1: NovaScreen (NVS) Enzymatic Assay for sheep Cyclooxygenase-1 (Cox1) (AID 2283239);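 note: actives reduce cyclooxygenase activity so potencies are for inhibitors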
Outline: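 Cell-free colorimetric assay of enzyme activity in a native extract of ovine seminal vesicles. Absorbance was read 0.66 hour after compound addition. Loss of signal relative to the DMSO negative control was scored, with actives from the 25 uM duplicate primary screen retested in concentration series.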

## Oc1c(Cl)c(Cl)c(Cl)c(Cl)c1Cl
[1]
  AC50: 15.5 µM (active)

## Cc1cc(O)ccc1Cl
[2]
  AC50: 19.1 µM (active)
[3]
  AC50: 13.6 µM (active)
[4]
  AC50: 25 µM (active)
[1]
  AC50: 18.5 µM (active)

## c1cc2ccc3cccc4ccc(c1)c2c34
[5]
  outcome: inactive
[6]
  outcome: inactive
[7]
  outcome: inactive

## Oc1ccc(C(c2ccc(O)cc2)(C(F)(F)F)C(F)(F)F)cc1
[5]
  AC50: 38.7 µM (active)
[6]
  AC50: 42.9 µM (active)
[8]
  AC50: 36.3 µM (active)

## CC1=C2C[C@H]3[C@@H](CC=C4C[C@@H](O)CC[C@@]43C)[C@@H]2CC[C@]12O[C@@H]1C[C@H](C)CN[C@H]1[C@H]2C
[9]
  outcome: inactive
[10]
  outcome: inactive
[8]
  outcome: inactive
[7]
  outcome: inactive
[11]
  outcome: inactive
[4]
  outcome: inactive

## CCNc1nc(NC(C)C)nc(SC)n1
[12]
  outcome: inactive

## O=C(O)C(F)(F)C(F)(F)C(F)(F)C(F)(F)C(F)(F)C(F)(F)C(F)(F)C(F)(F)F
[5]
  outcome: inactive
[10]
  outcome: inactive
[8]
  AC50: 6.63 µM (active)
[13]
  outcome: inactive
[7]
  outcome: inactive

## CCC(C)c1cc([N+](=O)[O-])cc([N+](=O)[O-])c1O (stereo not given)
[11]
  outcome: inactive
[14]
  AC50: 1.1 µM (active)

## CCSC(=O)N(CC)C1CCCCC1
[4]
  AC50: 32.8 µM (active)

## CC(C)(c1ccccc1)c1ccc(O)cc1
[11]
  outcome: inactive
[15]
  outcome: inactive
[3]
  outcome: inactive
[4]
  outcome: inactive

## Clc1ccc(C(c2ccccc2Cl)C(Cl)(Cl)Cl)cc1 (stereo not given)
[8]
  outcome: inactive
[7]
  outcome: inactive
[11]
  outcome: inactive
[16]
  outcome: inactive

## Cc1ccccc1CO[C@@H]1C[C@@]2(C(C)C)CC[C@]1(C)O2
[14]
  outcome: inactive
